Assays:
Assay in all cases: growth AUC relative to DMSO control (median of replicates) (fraction); higher = more growth (less inhibition), active = hit call of the paper
Details in all cases: 20 µM; 24 h;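 active = AUC reduced over 20% with Padj below 0.05 in at least 2 of 3 replicates; inactive = otherwise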
Akkermansia muciniphila = tested on: Akkermansia muciniphila
Summary of the method: (§1)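 OD600 was recorded every hour for 24 h in anaerobic monocultures of gut bacteria kept at 37 °C in mGAM, seeded at OD600 0.05 and given 20 µM compound in 1% DMSO. The area under each growth curve was scaled to the plate median of solvent-only wells, or to row and column medians for the industrial chemical plate. Before this step, the minimum OD was set to 0. Reported values are medians of three biological replicates run on separate days.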

Bacteroides caccae = tested on: Bacteroides caccae
Summary of the method: as §1

Bacteroides clarus = tested on: Bacteroides clarus
Summary of the method: as §1

Bacteroides dorei = tested on: Bacteroides dorei
Summary of the method: as §1

Bacteroides stercoris = tested on: Bacteroides stercoris
Summary of the method: as §1

[1] = tested on: Bacteroides thetaiotaomicron
Summary of the method: as §1

Bacteroides uniformis = tested on: Bacteroides uniformis
Summary of the method: as §1

[2] = tested on: Bifidobacterium longum subsp. longum
Summary of the method: as §1

Clostridium difficile = tested on: Clostridium difficile
Summary of the method: as §1

Collinsella aerofaciens = tested on: Collinsella aerofaciens
Summary of the method: as §1

Coprococcus comes = tested on: Coprococcus comes
Summary of the method: as §1

Escherichia coli ED1a = tested on: Escherichia coli ED1a
Summary of the method: as §1

Escherichia coli IAI1 = tested on: Escherichia coli IAI1
Summary of the method: as §1

Eubacterium rectale = tested on: Eubacterium rectale
Summary of the method: as §1

[3] = tested on: Fusobacterium nucleatum subsp. animalis
Summary of the method: as §1

Lactobacillus gasseri = tested on: Lactobacillus gasseri
Summary of the method: as §1

Lactobacillus paracasei = tested on: Lactobacillus paracasei
Summary of the method: as §1

Odoribacter splanchnicus = tested on: Odoribacter splanchnicus
Summary of the method: as §1

[4] = tested on: Parabacteroides distasonis
Summary of the method: as §1

Parabacteroides merdae = tested on: Parabacteroides merdae
Summary of the method: as §1

Measured: growth AUC

CN(C)c1ccc(N=NS(=O)(=O)[O-])cc1.[Na+]
inactive: Akkermansia muciniphila 1.03 | Bacteroides caccae 1.02 | Bacteroides clarus 1.01 | Bacteroides dorei 0.957 | Bacteroides stercoris 1.06 | [1] 0.955 | Bacteroides uniformis 0.98 | [2] 0.978 | Clostridium difficile 1.03 | Collinsella aerofaciens 1.02 | Coprococcus comes 1.03 | Escherichia coli ED1a 1.02 | Escherichia coli IAI1 1.03 | Eubacterium rectale 0.973 | [3] 1.01 | Lactobacillus gasseri 0.967 | Lactobacillus paracasei 1.02 | Odoribacter splanchnicus 1.03 | [4] 1.04 | Parabacteroides merdae 0.996

C=CCO/N=C(\CCC)C1=C([O-])CC(C)(C)C(C(=O)OC)C1=O.[Na+] (stereo not given)
inactive: Akkermansia muciniphila 1.2 | Bacteroides caccae 1 | Bacteroides clarus 1.03 | Bacteroides dorei 0.933 | Bacteroides stercoris 1.07 | [1] 1.02 | Bacteroides uniformis 1.01 | [2] 1.05 | Clostridium difficile 1.05 | Collinsella aerofaciens 1.03 | Coprococcus comes 1.03 | Escherichia coli ED1a 1.02 | Escherichia coli IAI1 1.02 | Eubacterium rectale 1.12 | [3] 1.12 | Lactobacillus gasseri 0.892 | Lactobacillus paracasei 1.04 | Odoribacter splanchnicus 1.05 | [4] 1.01 | Parabacteroides merdae 1.06

CCCCCCCCOC(=O)COc1cc(Cl)c(Cl)cc1Cl
inactive: Akkermansia muciniphila 1.05 | Bacteroides caccae 0.98 | Bacteroides clarus 1 | Bacteroides dorei 0.968 | Bacteroides stercoris 1.11 | [1] 1.01 | Bacteroides uniformis 0.982 | [2] 0.97 | Clostridium difficile 1.02 | Collinsella aerofaciens 0.94 | Coprococcus comes 0.946 | Escherichia coli ED1a 1.02 | Escherichia coli IAI1 1.01 | Eubacterium rectale 0.995 | [3] 1.02 | Lactobacillus gasseri 0.977 | Lactobacillus paracasei 1.11 | Odoribacter splanchnicus 1.08 | [4] 1.03 | Parabacteroides merdae 1.01

CN(C)C(=O)NC1CCCCCCC1
inactive: Akkermansia muciniphila 0.984 | Bacteroides caccae 1.01 | Bacteroides clarus 1.01 | Bacteroides dorei 0.996 | Bacteroides stercoris 1.09 | [1] 0.99 | Bacteroides uniformis 0.972 | [2] 1.01 | Clostridium difficile 1.03 | Collinsella aerofaciens 1.01 | Coprococcus comes 1.03 | Escherichia coli ED1a 0.999 | Escherichia coli IAI1 0.998 | Eubacterium rectale 1.06 | [3] 1.04 | Lactobacillus gasseri 1.04 | Lactobacillus paracasei 0.978 | Odoribacter splanchnicus 0.948 | [4] 1.02 | Parabacteroides merdae 1.01

CN(C)C(=O)SCCCCOc1ccccc1
inactive: Akkermansia muciniphila 0.993 | Bacteroides caccae 0.957 | Bacteroides clarus 0.967 | Bacteroides dorei 0.99 | Bacteroides stercoris 0.915 | [1] 0.973 | Bacteroides uniformis 0.992 | [2] 0.984 | Clostridium difficile 0.983 | Collinsella aerofaciens 0.993 | Coprococcus comes 0.968 | Escherichia coli ED1a 0.98 | Escherichia coli IAI1 0.962 | Eubacterium rectale 1.12 | [3] 0.958 | Lactobacillus gasseri 1.01 | Lactobacillus paracasei 0.975 | Odoribacter splanchnicus 0.981 | [4] 0.938 | Parabacteroides merdae 0.961

CNC(=O)Sc1ccc(OS(C)(=O)=O)cc1
inactive: Akkermansia muciniphila 0.955 | Bacteroides caccae 1.02 | Bacteroides clarus 0.858 | Bacteroides dorei 0.925 | Bacteroides stercoris 0.77 | [1] 0.848 | Bacteroides uniformis 0.953 | [2] 0.847 | Clostridium difficile 0.96 | Collinsella aerofaciens 1.01 | Coprococcus comes 1.02 | Escherichia coli ED1a 1.01 | Escherichia coli IAI1 1.02 | Eubacterium rectale 1.54 | [3] 1.09 | Lactobacillus gasseri 0.933 | Lactobacillus paracasei 0.953 | Odoribacter splanchnicus 0.864 | [4] 0.817 | Parabacteroides merdae 0.938

COc1c(I)cc(C#N)cc1I
inactive: Akkermansia muciniphila 0.86 | Bacteroides caccae 0.837 | Bacteroides clarus 0.932 | Bacteroides dorei 1.02 | Bacteroides stercoris 1.13 | [1] 0.932 | Bacteroides uniformis 0.882 | [2] 1.02 | Clostridium difficile 0.943 | Collinsella aerofaciens 0.883 | Coprococcus comes 0.973 | Escherichia coli ED1a 1 | Escherichia coli IAI1 0.975 | Eubacterium rectale 1 | [3] 0.981 | Lactobacillus gasseri 0.895 | Lactobacillus paracasei 0.911 | Odoribacter splanchnicus 1.03 | [4] 0.966 | Parabacteroides merdae 0.944

c1ccc(CNc2ncnc3nc[nH]c23)cc1
inactive: Akkermansia muciniphila 1.07 | Bacteroides caccae 1.02 | Bacteroides clarus 0.992 | Bacteroides dorei 0.983 | Bacteroides stercoris 0.995 | [1] 1.03 | Bacteroides uniformis 1.06 | [2] 0.975 | Clostridium difficile 0.932 | Collinsella aerofaciens 1 | Coprococcus comes 1.06 | Escherichia coli ED1a 0.989 | Escherichia coli IAI1 1.01 | Eubacterium rectale 1.16 | [3] 0.943 | Lactobacillus gasseri 0.956 | Lactobacillus paracasei 1.03 | Odoribacter splanchnicus 1.03 | [4] 1.05 | Parabacteroides merdae 1.02

CCCOC(=O)NCCCN(C)C
inactive: Akkermansia muciniphila 0.994 | Bacteroides caccae 1.01 | Bacteroides clarus 1.03 | Bacteroides dorei 1 | Bacteroides stercoris 0.98 | [1] 1.02 | Bacteroides uniformis 1 | [2] 1.02 | Clostridium difficile 0.987 | Collinsella aerofaciens 0.975 | Coprococcus comes 0.979 | Escherichia coli ED1a 1.02 | Escherichia coli IAI1 0.979 | Eubacterium rectale 0.952 | [3] 0.984 | Lactobacillus gasseri 0.951 | Lactobacillus paracasei 1.04 | Odoribacter splanchnicus 1.01 | [4] 0.989 | Parabacteroides merdae 0.977

N#Cc1ccc(CC(=NNC(=O)Nc2ccc(OC(F)(F)F)cc2)c2cccc(C(F)(F)F)c2)cc1 (mixture of isomers)
inactive: Akkermansia muciniphila 1 | Bacteroides caccae 1.03 | Bacteroides clarus 1.02 | Bacteroides dorei 1.03 | Bacteroides stercoris 0.988 | [1] 1.02 | Bacteroides uniformis 1.02 | [2] 0.999 | Clostridium difficile 1.01 | Collinsella aerofaciens 1.03 | Coprococcus comes 0.991 | Escherichia coli ED1a 0.986 | Escherichia coli IAI1 1.02 | Eubacterium rectale 0.963 | [3] 1.12 | Lactobacillus gasseri 1.15 | Lactobacillus paracasei 0.959 | Odoribacter splanchnicus 1.02 | [4] 0.999 | Parabacteroides merdae 0.936

Nc1ccc(S(=O)(=O)Nc2nccs2)cc1
inactive: Akkermansia muciniphila 0.9 | Bacteroides caccae 1.03 | Bacteroides clarus 0.992 | Bacteroides dorei 0.943 | Bacteroides stercoris 0.985 | [1] 0.978 | Bacteroides uniformis 1.02 | [2] 0.998 | Clostridium difficile 0.98 | Collinsella aerofaciens 0.978 | Coprococcus comes 1.02 | Escherichia coli ED1a 0.994 | Escherichia coli IAI1 0.968 | Eubacterium rectale 0.97 | [3] 0.993 | Lactobacillus gasseri 0.97 | Lactobacillus paracasei 1.02 | Odoribacter splanchnicus 0.987 | [4] 1 | Parabacteroides merdae 1.03

O=C(O)COc1cccc(Cl)c1Cl
inactive: Akkermansia muciniphila 0.919 | Bacteroides caccae 0.947 | Bacteroides clarus 0.971 | Bacteroides dorei 0.962 | Bacteroides stercoris 1.02 | [1] 0.993 | Bacteroides uniformis 0.997 | [2] 0.989 | Clostridium difficile 1 | Collinsella aerofaciens 0.992 | Coprococcus comes 1.01 | Escherichia coli ED1a 0.987 | Escherichia coli IAI1 1.01 | Eubacterium rectale 1.04 | [3] 1.12 | Lactobacillus gasseri 1.11 | Lactobacillus paracasei 0.898 | Odoribacter splanchnicus 0.92 | [4] 0.994 | Parabacteroides merdae 0.986

CS(=O)(=O)c1ccc(C(=O)C2C(=O)C(O)CC(O)C2=O)c(Cl)c1COCC(F)(F)F (stereo not given)
inactive: Akkermansia muciniphila 0.99 | Bacteroides caccae 0.986 | Bacteroides clarus 0.96 | Bacteroides dorei 0.972 | Bacteroides stercoris 0.982 | [1] 0.965 | Bacteroides uniformis 0.975 | [2] 0.978 | Clostridium difficile 0.99 | Collinsella aerofaciens 1 | Coprococcus comes 1 | Escherichia coli ED1a 0.988 | Escherichia coli IAI1 0.972 | Eubacterium rectale 0.798 | [3] 1.02 | Lactobacillus gasseri 1.02 | Lactobacillus paracasei 0.987 | Odoribacter splanchnicus 0.98 | [4] 1.03 | Parabacteroides merdae 0.998

From the supplement of paper PMC12669032
